# PubChem BioAssay (NCI)
# The panel holds about 79,000 compounds, 15% with a hit somewhere; the sample as a whole holds those more often. Values without a mark were called inactive. Active and inactive are the calls of the source. No stated cut-off is given here; in the data, active means growth inhibition above about 70%; inactive means the rest.
# Tests used:
# [1] = NCI Yeast Anticancer Drug Screen. Data for the rad52 strain (AID 147);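 further: 0% = growth of vehicle-treated control cultures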; details: S. cerevisiae rad52 mutant growth inhibition, hits give high values
# Method in brief: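 Growth of repair-deficient yeast cells was compared between compound-treated and vehicle-treated cultures to give percent inhibition.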
# [2] = NCI Yeast Anticancer Drug Screen. Data for the wt1 strain (AID 149);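 further: 0% = growth of vehicle-treated wt1 cultures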; details: S. cerevisiae wt1 strain (SPY 50644) growth inhibition, hits give high values
# Method in brief: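 Yeast wt1 strain exposed to compounds; growth inhibition measured relative to vehicle-treated controls.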
# [3] = NCI Yeast Anticancer Drug Screen. Data for the rad50EPP+ strain (AID 151);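 further: 0% = growth of vehicle-treated control cultures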; details: S. cerevisiae rad50 mutant strain, hits give high values
# Method in brief: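 Measured: growth inhibition of rad50EPP+ yeast. Reference: vehicle-treated controls. Screen uses strains with defined genetic alterations in DNA damage repair or cell cycle control.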
# [4] = NCI Yeast Anticancer Drug Screen. Data for the rad50 strain (AID 155);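 further: 0% = growth of vehicle-only cultures of the same strain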; details: S. cerevisiae rad50 strain growth inhibition, hits give high values
# Method in brief: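 Yeast carrying a defined DNA repair defect were exposed to test compounds, and growth was compared with vehicle-treated controls to give percent inhibition.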
# [5] = NCI Yeast Anticancer Drug Screen. Data for the mec2-1 strain (AID 157); details: S. cerevisiae mec2-1 strain, hits give high values
# Method in brief: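 Compounds were applied to mec2-1 yeast cells. Their growth was then compared with that of vehicle-treated cultures to give growth inhibition.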
# [6] = NCI Yeast Anticancer Drug Screen. Data for the rad14 strain (AID 159);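 further: 0% = growth of vehicle-treated control cultures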; details: S. cerevisiae rad14 strain growth inhibition, hits give high values
# Method in brief: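 Yeast cells carrying a defined DNA-repair defect were exposed to compounds, and growth inhibition was calculated relative to vehicle-treated control cultures.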
# [7] = NCI Yeast Anticancer Drug Screen. Data for the sgs1 mgt1 strain (AID 161);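 further: 0% = growth of cultures given vehicle only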; details: S. cerevisiae sgs1 mgt1 strain, hits give high values
# Method in brief: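 Yeast cells carrying a defined DNA-repair defect were exposed to test compounds. Growth inhibition was measured relative to vehicle-treated controls.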
# [8] = NCI Yeast Anticancer Drug Screen. Data for the CLN2oe strain (AID 163);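 further: 0% = growth of vehicle-only control cultures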; details: S. cerevisiae CLN2oe strain, hits give high values
# Method in brief: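 Cells of an engineered yeast line with disturbed cell-cycle regulation are treated with compound. Inhibition of growth is then calculated relative to the vehicle-treated reference.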
# [9] = NCI Yeast Anticancer Drug Screen. Data for the cln2 rad14 strain (AID 165);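 further: 0% = growth equal to vehicle treated cultures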; details: S. cerevisiae cln2 rad14 strain, hits give high values
# Method in brief: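 Strain: cln2 rad14 yeast, altered in cell cycle control and DNA damage repair. Read-out: growth inhibition vs vehicle.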
# [10] = NCI Yeast Anticancer Drug Screen. Data for the bub3 strain (AID 167); details: S. cerevisiae bub3 mutant strain, hits give high values
# Method in brief: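 Compounds were applied to a genetically altered yeast strain carrying a cell-cycle control defect. Growth inhibition was scored against vehicle-treated controls.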
# [11] = NCI Yeast Anticancer Drug Screen. Data for the wt2 strain (AID 169);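 further: 0% = growth of vehicle-treated yeast cultures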; details: S. cerevisiae wt2 strain growth inhibition, hits give high values
# Method in brief: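 Growth of compound-treated yeast is measured and expressed as inhibition relative to vehicle-only controls.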
# [12] = NCI Yeast Anticancer Drug Screen. Data for the mlh1 strain (AID 171);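 further: 0% = growth of vehicle-treated control cultures of the same strain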; details: S. cerevisiae mlh1 strain growth inhibition, hits give high values
# Method in brief: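 Test agents were incubated with yeast bearing a defined DNA damage repair or cell cycle control alteration; values are growth inhibition normalised to vehicle-treated cultures.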
# [13] = NCI Yeast Anticancer Drug Screen. Data for the sgs1 strain (AID 173);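 further: 0% = growth of vehicle-only control cultures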; details: S. cerevisiae sgs1 mutant, hits give high values
# Method in brief: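 Strain with an altered DNA repair or cell cycle pathway exposed to compound. Growth then measured. Value = inhibition versus vehicle control.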
# [14] = NCI Yeast Anticancer Drug Screen. Data for the mlh1 rad18 strain (AID 175); details: S. cerevisiae mlh1 rad18 strain growth inhibition, hits give high values
# Method in brief: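 A repair-deficient yeast strain is exposed to test compound, and growth is scored relative to vehicle-treated controls.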
# [15] = NCI Yeast Anticancer Drug Screen. Data for the rad18 strain (AID 177); details: S. cerevisiae rad18 mutant growth inhibition, hits give high values
# Method in brief: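 DNA-repair-defective yeast; compound treatment; growth inhibition scored against vehicle.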
# [16] = at 5.0 µM (retest, dose inferred, filed as 0.5)
# [17] = at 50.0 µM (retest, dose inferred, filed as 5.0)
structure (smiles),measurement,setting,value
CCCCc1nnc(NS(=O)(=O)c2ccc(C)cc2)s1,growth inhibition,[1]; at 1.2 µM,-14%
same,growth inhibition,[1]; at 3.7 µM,-20%
same,growth inhibition,[1]; at 11.0 µM,-3%
same,growth inhibition,[1]; at 33.0 µM,37%
same,growth inhibition,[1]; at 100.0 µM,83% (active)
same,growth inhibition,[2]; at 1.2 µM,-35%
same,growth inhibition,[2]; at 3.7 µM,-32%
same,growth inhibition,[2]; at 11.0 µM,-18%
same,growth inhibition,[2]; at 33.0 µM,19%
same,growth inhibition,[2]; at 100.0 µM,84% (active)
same,growth inhibition,[3]; at 1.2 µM,-29%
same,growth inhibition,[3]; at 3.7 µM,-34%
same,growth inhibition,[3]; at 11.0 µM,-30%
same,growth inhibition,[3]; at 33.0 µM,-21%
same,growth inhibition,[3]; at 100.0 µM,-35%
same,growth inhibition,[4]; at 1.2 µM,-15%
same,growth inhibition,[4]; at 3.7 µM,-13%
same,growth inhibition,[4]; [16],48%
same,growth inhibition,[4]; at 11.0 µM,0%
same,growth inhibition,[4]; at 33.0 µM,45%
same,growth inhibition,[4]; [17],94% (active)
same,growth inhibition,[4]; at 50.0 µM,72% (active)
same,growth inhibition,[4]; at 100.0 µM,86% (active)
same,growth inhibition,[5]; at 1.2 µM,-21%
same,growth inhibition,[5]; at 3.7 µM,-19%
same,growth inhibition,[5]; [16],70% (active)
same,growth inhibition,[5]; at 11.0 µM,-3%
same,growth inhibition,[5]; at 33.0 µM,31%
same,growth inhibition,[5]; [17],94% (active)
same,growth inhibition,[5]; at 50.0 µM,50.3%
same,growth inhibition,[5]; at 100.0 µM,81% (active)
same,growth inhibition,[6]; at 1.2 µM,-51%
same,growth inhibition,[6]; at 3.7 µM,-45%
same,growth inhibition,[6]; at 11.0 µM,-34%
same,growth inhibition,[6]; at 33.0 µM,6%
same,growth inhibition,[6]; at 100.0 µM,82% (active)
same,growth inhibition,[7]; [16],-24%
same,growth inhibition,[7]; [17],31%
same,growth inhibition,[7]; at 50.0 µM,72% (active)
same,growth inhibition,[8]; at 1.2 µM,0%
same,growth inhibition,[8]; at 3.7 µM,2%
same,growth inhibition,[8]; at 11.0 µM,15%
same,growth inhibition,[8]; at 33.0 µM,20%
same,growth inhibition,[8]; at 100.0 µM,87% (active)
same,growth inhibition,[9]; [16],35%
same,growth inhibition,[9]; [17],56%
same,growth inhibition,[9]; at 50.0 µM,49.5%
same,growth inhibition,[10]; at 1.2 µM,-4%
same,growth inhibition,[10]; at 3.7 µM,9%
same,growth inhibition,[10]; [16],27%
same,growth inhibition,[10]; at 11.0 µM,15%
same,growth inhibition,[10]; at 33.0 µM,47%
same,growth inhibition,[10]; [17],61%
same,growth inhibition,[10]; at 50.0 µM,68.2%
same,growth inhibition,[10]; at 100.0 µM,85% (active)
same,growth inhibition,[11]; at 1.2 µM,-28%
same,growth inhibition,[11]; at 3.7 µM,-22%
same,growth inhibition,[11]; at 11.0 µM,-10%
same,growth inhibition,[11]; at 33.0 µM,20%
same,growth inhibition,[11]; at 100.0 µM,80% (active)
same,growth inhibition,[12]; at 1.2 µM,-32%
same,growth inhibition,[12]; at 3.7 µM,-43%
same,growth inhibition,[12]; at 11.0 µM,-24%
same,growth inhibition,[12]; at 33.0 µM,23%
same,growth inhibition,[12]; at 100.0 µM,74% (active)
same,growth inhibition,[13]; at 1.2 µM,-13%
same,growth inhibition,[13]; at 3.7 µM,-22%
same,growth inhibition,[13]; at 11.0 µM,-6%
same,growth inhibition,[13]; at 33.0 µM,31%
same,growth inhibition,[13]; at 100.0 µM,80% (active)
same,growth inhibition,[14]; [16],77% (active)
same,growth inhibition,[14]; [17],99% (active)
same,growth inhibition,[14]; at 50.0 µM,59.1%
same,growth inhibition,[15]; at 1.2 µM,-12%
same,growth inhibition,[15]; at 3.7 µM,4%
same,growth inhibition,[15]; at 11.0 µM,15%
same,growth inhibition,[15]; at 33.0 µM,36%
same,growth inhibition,[15]; at 100.0 µM,86% (active)
